High-throughput results deposited in PubChem by National Center for Advancing Translational Sciences (NCATS).
Most compounds without a hit are left out; they make up all but 0.44% or so of the library.
Apoferritin bind = candidate novel general anesthetic via apoferritin binding | P02791 | apoferritin/1-aminoanthracene competitive binding, fluorescence | Potency, µM (top dose mostly 77.5 µM), without a hit: at the top dose activity change, negative = displacement, usual class: inhibitors | actives 0.074% (n = 350,000) | AID 485281; also: % is scaled to controls: 0 for no effect and ±100 for the full control effect; nearly all actives have a fitted effect of over 20% in size
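Concentration-response curves derived by four-parameter Hill fitting of normalized fluorescence, where compounds displaced 1-AMA from 10 uM horse apoferritin following a brief 10 min room-temperature incubation; propofol titration acted as positive control.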
TexasRed fluor = counter-screen for TRb-SRC2 inhibitors: fluorescence interference. TRb/SRC2 Texas Red total fluorescence interference. Potency, µM (doses to about 106 µM), without a hit: top-dose fluorescence change, negative = quenching. actives 0.29% (n = 280,000); active = well fitted curve in either direction with a large enough effect; inconclusive = small, poorly fitted or top-dose-only effect; also: % is scaled to controls: 0 for no effect and ±100 for the full control effect
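Human TRb ligand-binding domain at 0.6 uM with 20 nM Texas Red SRC2 peptide in Tris buffer containing 1 uM T3 and 5% DMSO, incubated with compound 5 h at ambient temperature. Total fluorescence (555/632 nm) calculated as parallel + 2 × perpendicular.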
RGS12 GoLoco inh = blocks human Gai1 binding to RGS12 GoLoco peptide, red readout | P63096 | Gai1:RGS12 GoLoco peptide FP, rhodamine, 10 min | Potency, µM (top dose mostly 61.6 µM), for inactives: top-dose activity, negative = inhibition, actives largely listed as inhibitors | actives 0.44% (n = 230,000); active = well fitted inhibition curve with a large enough effect, not every such curve was filed as active; inactive = no such curve, though single readings can be large or run the other way; also: % is scaled to controls: 0 for no effect and ±100 for the full control effect; nearly all actives have a fitted effect of over 30% in size
TRb-SRC2 inh = inhibitors of human thyroid hormone receptor beta-SRC2 interaction; Potency, µM (titrated, usually from 106 µM), inactives show top-dose activity change, negative = inhibition, hits mostly inhibitors; actives 0.065% (n = 280,000); TRbeta-SRC2 peptide binding, fluorescence polarization; receptor liganded with 1 µM T3;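 also: plate controls were bound peptide for no effect and peptide without receptor for full effect; nearly all actives have a fitted effect of over 50% in size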
Target sequence (P10828 whole entry, looked up): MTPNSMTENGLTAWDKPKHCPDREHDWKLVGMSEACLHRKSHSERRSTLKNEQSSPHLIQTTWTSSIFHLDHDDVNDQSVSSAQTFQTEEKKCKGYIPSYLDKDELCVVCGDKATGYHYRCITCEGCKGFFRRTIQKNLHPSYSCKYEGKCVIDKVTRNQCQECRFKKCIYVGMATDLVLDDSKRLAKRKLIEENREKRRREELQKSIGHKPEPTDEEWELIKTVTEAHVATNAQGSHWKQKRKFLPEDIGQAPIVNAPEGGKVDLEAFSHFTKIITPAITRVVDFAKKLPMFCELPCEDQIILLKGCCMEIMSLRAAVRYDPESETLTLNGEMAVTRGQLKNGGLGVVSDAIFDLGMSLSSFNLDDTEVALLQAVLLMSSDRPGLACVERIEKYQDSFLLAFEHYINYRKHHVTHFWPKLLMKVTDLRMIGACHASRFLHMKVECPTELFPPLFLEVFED
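Each compound concentration gave % activity, normalized to unbound and bound Texas Red SRC2 controls, from polarization read after 5 hr ambient incubation with T3-loaded human TRb LBD.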
ERG Ets-DNA blk = inhibitors of human ERG Ets domain-DNA interaction; P11308; fluorescence polarization, His-ERG Ets domain / labelled DNA; Potency, µM (doses to about 76.9 µM), for inactives: top-dose FP activity, negative = inhibition, hits mostly inhibitors; actives 0.028% (n = 370,000); AID 624246; active = well fitted inhibition curve with a large enough effect in the polarisation, with a control signal flat; inconclusive = small, poorly fitted or top-dose-only effect, or effect the other way, or a change in a side signal; inactive = no such curve, though single readings can be large or run the other way; the % refers to the polarisation;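 also: polarization taken with two DNA probes labelled with fluorescein and Texas red; % of control where 0% means no effect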
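His-tagged ERG Ets domain (1 uM in the protein solution; 300mM KCl, 50mM Tris-HCl, 1mM EDTA, 1mM DTT, pH 7.5) received compound, then a probe mix of 5 nM fluorescein-DNA and 100nM Texas-615-DNA. Fluorescence polarization was read for both dyes.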
The depositor's hits bear a star; ! = repeats disagree; [ ] = another dose, or the depositor's remark. Unless noted, calls follow the shape of the dose curve; as a rule, active = well fitted curve in the direction sought with a large enough effect; inconclusive = small, poorly fitted or top-dose-only effect, or another doubt; inactive = no such curve, though single readings can be large; an effect the other way counts as inactive or inconclusive. Potency is read from the fitted curve at half-maximal effect.

Results for CCOc1ccccc1-c1nnc2n1N=C(c1cccc(OC)c1)CS2 ?
Apoferritin bind: -13.2%; TexasRed fluor: -1.2%; TRb-SRC2 inh: 2.1%

How did CCCN(CC(=O)Nc1ccc(F)c(F)c1F)C(=O)C1CC(=O)N(Cc2ccccc2)C1 (centres undefined) do in these assays?
ERG Ets-DNA blk: 35.5µM*

Results for Cc1cc(O)c(-c2cc(O)c(C)cc2O)cc1O ?
Apoferritin bind: -5.5%; TexasRed fluor: -3.3%; RGS12 GoLoco inh: 0.316µM*!; TRb-SRC2 inh: 1.7%; ERG Ets-DNA blk: -8.5%

What do the screens show for `O=C(Cn1c(-c2cccs2)cc2ccccc21)N1CCN(c2ccccc2F)CC1`?
Apoferritin bind: 138.9%; TexasRed fluor: 100µM*[quencher]; TRb-SRC2 inh: -27.1%; ERG Ets-DNA blk: 5.8%

Results for COC1=C(Nc2ccc(O)cc2)C(=O)c2ccccc2C1=O ?
Apoferritin bind: 6.7%; TexasRed fluor: inconclusive; RGS12 GoLoco inh: -21.5%; TRb-SRC2 inh: 35.5µM*; ERG Ets-DNA blk: 0.8%

Results for NC(=O)c1ccsc1N ?
Apoferritin bind: -3.3%; TexasRed fluor: -0.4%[53 µM]; RGS12 GoLoco inh: 20µM*; TRb-SRC2 inh: -4.0%[53 µM]

How did CCn1c(C(=O)N2CCC(C(=O)NCCc3ccc(OC)cc3OC)CC2)cc2sccc21 do in these assays?
Apoferritin bind: 59.2%; TexasRed fluor: 22.4µM*[quencher]; TRb-SRC2 inh: -9.7%; ERG Ets-DNA blk: -0.4%

What do the screens show for `CC(C)c1ccc(OCC(=O)N(c2ccccn2)C2CCCCC2)cc1`?
Apoferritin bind: 0.2%; TexasRed fluor: 5.62µM*[quencher]; RGS12 GoLoco inh: 3.6%; TRb-SRC2 inh: -26.3%[53 µM]; ERG Ets-DNA blk: 7.5%

How did N#CC(=C(/N)Sc1ccccc1N)/C(C#N)=C(\N)Sc1ccccc1N do in these assays?
Apoferritin bind: inconclusive; TexasRed fluor: -4.0%; RGS12 GoLoco inh: 8.6%; TRb-SRC2 inh: 6.0%

What do the screens show for `S=C([S-])NCCNC(=S)[S-].[Mn+2]`?
TexasRed fluor: 2.7%[201 µM]; TRb-SRC2 inh: 3.8%[201 µM]

How did CCO/C=C1\SC(=S)N(c2ccc(Cl)cc2)C1=O do in these assays?
Apoferritin bind: 4.2%; TexasRed fluor: 14.4%; RGS12 GoLoco inh: 185.1%; TRb-SRC2 inh: inconclusive; ERG Ets-DNA blk: 130.3%

What do the screens show for `CC1=C(C#N)C(=O)OC(C)(C)C1`?
Apoferritin bind: 0.4%; TexasRed fluor: 44.7µM*[fluorescent]; RGS12 GoLoco inh: -45.6%; TRb-SRC2 inh: inconclusive; ERG Ets-DNA blk: inconclusive

Results for CCCCn1nnnc1SCC(=O)Nc1ccc(N(C)C)cc1 ?
Apoferritin bind: -15.0%; TexasRed fluor: -0.5%; RGS12 GoLoco inh: 10µM*; TRb-SRC2 inh: 11.1%; ERG Ets-DNA blk: -6.0%

How did CCC(=O)CC do in these assays?
Apoferritin bind: -0.5%; TexasRed fluor: -3.2%; TRb-SRC2 inh: -4.8%

Results for COc1ccc(-c2c(C)nn3c4c(cnc23)C(=O)CC(c2ccc(C)cc2)C4)cc1 (centres undefined) ?
Apoferritin bind: 17.3%; TexasRed fluor: 14.1µM*[quencher]; TRb-SRC2 inh: -12.7%; ERG Ets-DNA blk: 0.5%

Results for CN(C)C(CNC(=O)/C=C/c1cccc(Cl)c1)c1ccccc1 (centres undefined) ?
Apoferritin bind: -18.3%; TexasRed fluor: -4.3%; RGS12 GoLoco inh: 2.4%; TRb-SRC2 inh: -5.1%; ERG Ets-DNA blk: 39.8µM*

Results for CN(C)c1ccc(C(c2ccccc2)c2ccc(N(C)C)cc2)cc1 ?
TexasRed fluor: 0.6%[201 µM]; TRb-SRC2 inh: 6.5%[201 µM]

What do the screens show for `N#C/C(=C\c1ccc(N2CCOCC2)o1)c1ccccc1`?
Apoferritin bind: -11.5%; TexasRed fluor: inconclusive; RGS12 GoLoco inh: 7.08µM*; TRb-SRC2 inh: -17.2%

What do the screens show for `COC1=CC(=O)C=C(OC)C1=O`?
Apoferritin bind: 1.7%; TexasRed fluor: -0.2%; RGS12 GoLoco inh: 20µM*; TRb-SRC2 inh: 11.4%; ERG Ets-DNA blk: -1.7%

What do the screens show for `CCCC1OC23CCCCC2C(C#N)(C(=N)O3)C1(C#N)C#N` (centres undefined)?
Apoferritin bind: 118.6%; TexasRed fluor: 9.0%; RGS12 GoLoco inh: 28.2µM*; TRb-SRC2 inh: -20.7%; ERG Ets-DNA blk: -8.1%

Results for COCCCNC(=O)/C=C/c1cccc(Cl)c1 ?
Apoferritin bind: -8.3%; TexasRed fluor: -6.1%; RGS12 GoLoco inh: 7.5%; TRb-SRC2 inh: 2.4%; ERG Ets-DNA blk: -5.7%
